# PubChem BioAssay (NCATS)
# “And” between values parts separate entries of the source, which are not always exact repeats. Equal values may be shown once. Results filed as inconclusive are left out. The source made the active and inactive calls. Unless noted, the call rests on the fitted dose curve; in most records, active means well fitted cell-killing curve with a large enough effect; inconclusive means small, poorly fitted or top-dose-only effect, or effect the other way; inactive means flat fitted curve, though single readings scatter.
# Test system: not listed separately
# Assay: qHTS assay for cell viability of HEK293 cells (AID 743288); further: on the % scale 0 is the no-effect control and ±100 the full control effect; nearly all actives have a fitted effect of over 50% in size
# Settings: ATP luminescence (CellTiter-Glo), 18 h; max response: active compounds read low
# Method in brief: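 Viable-cell counts were inferred from luciferase-based ATP content in HEK293 cells seeded at 2,000/well, pre-incubated ≥5 h, then dosed with DMSO-solubilised compounds for 18 h at 37 C.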
row,Structure (SMILES),max response
1,CN(C)c1ccc(C(c2ccccc2)c2ccc(N(C)C)cc2)cc1,-22.1% (inactive)
2,CC1(C)C(=O)N(Br)C(=O)N1Cl,-4.13% (inactive)
3,S=C([S-])NCCNC(=S)[S-].S=C([S-])NCCNC(=S)[S-].[Mn+2].[Zn+2],2.96% (inactive)
4,CCCOC(=O)NCCCN(C)C,-0.93% (inactive)
5,CCNc1nc(N)nc(Cl)n1,-4.19% (inactive) and 3.18% (inactive)
6,S=C([S-])NCCNC(=S)[S-].[Mn+2],-16.3% (inactive)
7,O=c1oc(=O)c2cc3c(=O)oc(=O)c3cc12,-11.4% (inactive)
8,c1cc2ccc3ccc4ccc5cccc6c(c1)c2c3c4c56,-3.62% (inactive)
9,OCCOCCOCCOCCOCCO,-4.24% (inactive)

# Test system: not listed separately
# Assay: qHTS assay for cell viability of the p53RE-bla HCT-116 cell line (AID 743292); further: nearly all actives have a fitted effect of over 55% in size; further: potency means the concentration at half of the fitted maximal effect
# Settings: p53RE-bla HCT-116 viability, ATP luminescence, 16 h; series mostly up to 95 µM
# Method in brief: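 ATP-based luminescence, 16 h compound exposure at 37 C, p53RE-bla HCT-116 cells at 4,000/well.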
row,Structure (SMILES),Potency
1,CN(C)c1ccc(C(c2ccccc2)c2ccc(N(C)C)cc2)cc1,inactive
2,CC1(C)C(=O)N(Br)C(=O)N1Cl,inactive
3,CCNc1nc(N)nc(Cl)n1,inactive
4,S=C([S-])NCCNC(=S)[S-].[Mn+2],inactive
5,CCN(Cc1c(F)cccc1Cl)c1c([N+](=O)[O-])cc(C(F)(F)F)cc1[N+](=O)[O-],inactive
6,O=c1oc(=O)c2cc3c(=O)oc(=O)c3cc12,inactive
7,CC[C@H]1O[C@]2(CC[C@@H]1C)C[C@@H]1C[C@@H](C/C=C(\C)C[C@@H](C)/C=C/C=C3CO[C@@H]4[C@H](O)C(C)=C[C@@H](C(=O)O1)[C@]34O)O2,31.6 µM (active)
8,O=C(Nc1ccccc1)c1cc(Cl)ccc1O,35.5 µM (active)
9,c1cc2ccc3ccc4ccc5cccc6c(c1)c2c3c4c56,inactive

# Target: Nuclear receptor subfamily 1 group I member 2 (Rattus norvegicus) (UniProt Q9R1A7)
# Sequence (Q9R1A7 whole entry, looked up): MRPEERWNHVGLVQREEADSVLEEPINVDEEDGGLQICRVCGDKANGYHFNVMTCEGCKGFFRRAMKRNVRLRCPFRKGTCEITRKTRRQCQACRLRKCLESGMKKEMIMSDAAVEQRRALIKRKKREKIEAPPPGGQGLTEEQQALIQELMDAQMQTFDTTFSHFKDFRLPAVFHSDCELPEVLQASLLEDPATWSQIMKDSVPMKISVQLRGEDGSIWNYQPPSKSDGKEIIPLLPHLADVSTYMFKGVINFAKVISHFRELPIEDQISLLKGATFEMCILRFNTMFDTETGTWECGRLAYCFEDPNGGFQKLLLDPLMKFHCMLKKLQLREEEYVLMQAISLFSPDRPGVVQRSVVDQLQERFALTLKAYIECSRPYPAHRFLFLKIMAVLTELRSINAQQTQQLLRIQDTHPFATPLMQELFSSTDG
# Assay: qHTS assay for small molecule activators of the rat pregnane X receptor (rPXR) signaling pathway (AID 651751; call rule not given here; further: 0% is about no effect)
# Settings: rPXR reporter cells, luciferase (One-Glo), 24 h
row,Structure (SMILES),max response
1,CN(C)c1ccc(C(c2ccccc2)c2ccc(N(C)C)cc2)cc1,5.9% (inactive)
2,CC1(C)C(=O)N(Br)C(=O)N1Cl,1.46% (inactive)
3,S=C([S-])NCCNC(=S)[S-].S=C([S-])NCCNC(=S)[S-].[Mn+2].[Zn+2],-11.1% (inactive)
4,CCCOC(=O)NCCCN(C)C,8.36% (inactive)
5,CCNc1nc(N)nc(Cl)n1,-3.95% (inactive) and -0.52% (inactive)
6,S=C([S-])NCCNC(=S)[S-].[Mn+2],-0.103% (inactive) and -4.92% (inactive)
7,O=c1oc(=O)c2cc3c(=O)oc(=O)c3cc12,-1.16% (inactive)
8,c1cc2ccc3ccc4ccc5cccc6c(c1)c2c3c4c56,0.241% (inactive)

# Test system: not listed separately
# Assay: qHTS assay for small molecule activators of the human pregnane X receptor (PXR) signaling pathway (AID 720659; call rule not given here; further: 0% is about no effect)
# Settings: DPX-2 HepG2 CYP3A4-luciferase, 24 h; series mostly up to 92.3 µM
row,Structure (SMILES),outcome
1,CCCOC(=O)NCCCN(C)C,inactive
2,O=c1oc(=O)c2cc3c(=O)oc(=O)c3cc12,inactive
3,O=C(Nc1ccccc1)c1cc(Cl)ccc1O,inactive
